Assay results reported in PubChem BioAssay (EPA / NIEHS).
Results filed as inconclusive are left out. Activity calls are given as the source filed them. The calls were made as follows: active = hit-call score of the fitted dose curve at least 0.9, where 1 is the maximum; inconclusive = response in the unintended direction; inactive = score below 0.9.

These compounds were tested against Retinoic acid receptor RXR-alpha (Homo sapiens) (UniProt P19793) (assay: ATG_RXRa_TRANS: Attagene TRANS-FACTORIAL HepG2 Assay for human Retinoid X Receptor alpha (RXRa) (AID 2283012)).
Protocol: ATG_TRANS is a cell-based, multiplexed-readout assay that uses HepG2, a human liver cell line, with measurements taken at 24 hours after chemical dosing in a 24-well plate.ATG_RXRa_TRANS is one of 30 assay component(s) measured or calculated from the ATG_TRANS assay. It is designed to make measurements of mRNA induction, a form of inducible reporter, as detected with fluorescence intensity signals by Reverse transcription polymerase chain reaction (RT-PCR) and Capillary electrophoresis technology.Data from the assay component ATG_RXRa_TRANS was analyzed into 1 assay endpoint. This assay endpoint, ATG_RXRa_TRANS, was analyzed in the positive analysis fitting direction relative to DMSO as the negative control and baseline of activity. Using a type of inducible reporter, measures of mRNA for gain-of-signal activity can be used to understand the reporter gene at the transcription factor-level as they relate to the gene RXRA. Furthermore, this assay endpoint can be referred to as a primary readout, because this assay has produced multiple assay endpoints where this one serves a reporter gene function. To generalize the intended target to other relatable targets, this assay endpoint is annotated to the nuclear receptor intended target family, where the subfamily is non-steroidal.
Human liver HepG2 cells are transiently transfected with multiple reporter transcription units (MRTUs) in 6-well plates using FuGene 6 reagent (Roche; 3 ml FuGene/1 mg DNA). The MRTU constructs are regulated by a cis-regulating element (promoter). […] A major difference between the CIS and TRANS system is that in CIS activities of endogenous TFs are measured, whereas the TRANS assay evaluates changes in activities of exogenous, chimeric NR-Gal4 proteins. […] At the end of 24 hour incubation, total RNA was isolated using TriZol reagent (Invitrogen). The isolated RNA is then reverse-transcribed using oligo(dT) primer and Mo-MLV reverse transcriptase (Invitrogen) with DNAse I (Ambion) treatment for 30 min. The one-tenth of the produced cDNA was amplified by PCR using Taq DNA polymerase (Invitrogen) and two reporter sequence-specific primers. The PCR products were fluorescently labeled by primer extension with 6-arboxyfluorescein (6-FAM) 5'-labeled reporter sequence-specific primer (2 min at 95 C, 20 s at 68 C and 10 min at 72 C) and these products were digested with 5U of HpaI (New England Biolabs) for 2h at 37 C. The fragments were purified using Qiaquick PCR columns (Qiagen), analyzed on an ABI 3130xL genetic analyzer (Applied Biosystems) with peak positions identified by using a set of X-rhodamine (ROX)-labeled MapMarker1000 molecular weight standards (BioVentures). The raw capillary electrophoresis data was processed using Attagraph software (Attagene).

Sequence of Retinoic acid receptor RXR-alpha (Homo sapiens) (P19793 whole entry, looked up): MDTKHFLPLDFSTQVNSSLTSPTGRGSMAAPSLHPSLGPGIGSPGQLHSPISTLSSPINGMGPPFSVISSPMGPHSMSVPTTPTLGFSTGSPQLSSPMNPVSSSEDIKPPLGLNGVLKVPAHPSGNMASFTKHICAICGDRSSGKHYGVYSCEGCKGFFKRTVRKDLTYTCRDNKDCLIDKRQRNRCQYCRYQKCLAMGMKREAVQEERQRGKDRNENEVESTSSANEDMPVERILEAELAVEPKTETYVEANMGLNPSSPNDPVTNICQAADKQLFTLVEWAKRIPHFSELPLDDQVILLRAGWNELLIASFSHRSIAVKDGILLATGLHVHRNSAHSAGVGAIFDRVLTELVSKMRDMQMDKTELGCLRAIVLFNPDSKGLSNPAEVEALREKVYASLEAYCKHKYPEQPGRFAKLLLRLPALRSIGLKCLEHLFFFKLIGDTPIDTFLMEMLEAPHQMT

outcome, inactive:
O=C(OCc1ccccc1)c1ccccc1
CC(C)(Oc1ccc(Cl)cc1)C(=O)O
CN(C)CCCN1c2ccccc2CCc2ccc(Cl)cc21
CCO[Si](CCCN)(OCC)OCC
C/C=C(\C)C(=O)OCC/C=C\CC
Oc1cccc2ccccc12
COC(=O)[C@]1(C)CCC[C@@]2(C)[C@H]1CC=C1C=C(C(C)C)CC[C@@H]12
CCCCCCCCCC/C=C/C1CC(=O)OC1=O (stereo not given)
C[C@H]1C[C@H]2[C@@H]3CCC4=CC(=O)C=C[C@]4(C)[C@@]3(F)[C@@H](O)C[C@]2(C)[C@@]1(O)C(=O)CO
CCC(C)NC(N)=O (stereo not given)
CCOC(=O)c1ccccc1
CC/C=C\CC1=C(C)CCC1=O
CC(=O)OC(C)(C)Cc1ccccc1
c1ccc2c(c1)Oc1ccccc1S2
Brc1ccc(Oc2ccc(Br)cc2)cc1
CCCCCCC1CCCC(=O)O1 (stereo not given)
C=CN1CCCCCC1=O
CCCCCC[C@@H](O)C/C=C\CCCCCCCC(=O)O
CCCCNC(N)=O
COc1c2occc2cc2ccc(=O)oc12
c1ccc(CNc2ncnc3nc[nH]c23)cc1
CC(C)CC(=O)CC(C)C
CC(C)(C)NC(=O)[C@@H]1CN(Cc2cccnc2)CCN1C[C@@H](O)C[C@@H](Cc1ccccc1)C(=O)N[C@H]1c2ccccc2C[C@H]1O
c1cc[c]([Bi]([c]2ccccc2)[c]2ccccc2)cc1
CCO[Si](OCC)(OCC)c1ccccc1
CC[N+](CC)(CC(=O)Nc1c(C)cccc1C)Cc1ccccc1
O=C(O)c1cc(Cl)cc(Cl)c1O
COC(=O)c1ccccc1
O=C(O)c1ccccc1C(=O)O
Cc1cc(-n2nc3ccc(Cl)cc3n2)c(O)c(C(C)(C)C)c1
O=C1NC(=O)C2CC=CCC12 (stereo not given)
CCOC(=O)CC(=O)OCC
CCC(C)C1N=C(C)C(C)S1 (stereo not given)
O=S(=O)(O)c1cccc2ccccc12
OCCN(CCO)c1cccc(Cl)c1
CC/C=C\CCCCCO
CC(O)(P(=O)(O)O)P(=O)(O)O
C=C1CC[C@H]2C[C@@H]1C2(C)C

AC50, active:
Oc1ccc(Cl)cc1C1CCCC1 17.6 µM
O=C1CCCCCCCCCCCCCC1 26.5 µM
